Data from ChEMBL document CHEMBL1201862, “PubChem BioAssay data set” (2004).
The whole screen tested about 320,000 compounds, of which about 740 (0.23%) were called active. Another 2% or so got no clear call; they are omitted. This is one part of a sample in which actives are shown more often than they occur. The calls are words filed in the database; no cut-off is given here.

Tested on: Saccharomyces cerevisiae
Experiment: qHTS Assay for Small Molecule Inhibitors of Mitochondrial Division or Activators of Mitochondrial Fusion.
Format: functional
Details: read-out: Potency

SMILES | AC50
O=C(O)Cc1ccccc1Nc1c(Cl)cccc1Cl [DICLOFENAC SODIUM] | 20.6 µM (active)
